From PubChem BioAssay come the findings set out here.

Molecules are shown by their SMILES. Calls of active or inactive are those of the source. Rule as the data show it, unless noted: active = nuclear beta-catenin stimulation mostly above about 4.2% (no sharp cut-off); inactive = mostly below about 10%.

Experiment [1] is described as follows: stimulators of nuclear beta-catenin in C2C12, primary screen, imaging, WNT3A-conditioned medium, mouse C2C12, NPC library (AID 1117326). The settings on record: stronger effect = higher value.
A short description of experiment [2]: stimulators of insulin release from INS-1E, primary screen, cell-based, 5 mM glucose, NPC library (AID 1117329;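 active = compound raises insulin release from rat beta cells at 5 mM glucose, no numeric limit stated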). The conditions noted are these: rat INS-1E insulin secretion, at 10 µM, stronger effect = higher value.
Experiment [3] in a line: growth inhibition of GSK3B-pretreated HCT116 cells – cell-based, CellTiter-Glo, 0.2 to 20 µM (AID 1117336;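 active = compounds lowering colon cancer cell viability after pretreatment blocking the GSK3B kinase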). The settings on record: HCT116 viability after GSK3B inhibitor, at 20 µM, stronger effect = higher value.
A short description of experiment [4]: inhibition of endothelial tube formation, primary screen, imaging, VEGF stimulated, CD31 staining, tube area, NPC library (AID 1117340;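 active = compound that reduces growth-factor-driven endothelial tube area in a mixed cell culture, no cutoff stated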). The settings on record: VEGF-stimulated ADSC/ECFC co-culture, at 10 µM, stronger effect = higher value.
Experiment [5] can be described thus: glucagon-like peptide 1 release enhancers, primary assay, NCI-H716 cell line, NPC library (AID 1117341;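 active = compound raises GLP1 secretion from the human gut endocrine cells, with no numeric limit stated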). The conditions noted are these: NCI-H716 cells, at 10 µM, stronger effect = higher value.
The nature of experiment [6]: HCT116 colon cancer cell growth inhibition, primary screen, CellTiter-Glo luminescence, NPC library (AID 1117342;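 active = compounds that lower survival of HCT116 colon cancer cells in the luminescence readout, no numeric limit stated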). The settings on record: at 20 µM (top of the series). A general note: ATP-based viability assays read luminescence as a measure of living cells.
Experiment [7] is described as follows: CellTiter-Glo luminescent readout of SW480 viability loss, NPC library primary (AID 1117343;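 active = compounds that lower viability of the colon cancer cells in the luminescence readout, with no numeric limit stated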). The conditions noted are these: CellTiter-Glo luminescence; at 20 µM (top of the series).
The nature of experiment [8]: decreased DLD-1 cellular survival, CellTiter-Glo luminescent readout, NPC compound collection, primary HTS (AID 1117346;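 active = compounds that lower survival of DLD-1 colon cancer cells in the luminescence readout, no cutoff given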). The settings on record: DLD-1 viability, CellTiter-Glo luminescence; at 20 µM (top of the series).
The target in experiment [9] is 6-phosphogluconate dehydrogenase, decarboxylating (Homo sapiens) (UniProt P52209). In words: 6PGD enzyme inhibitors, primary screen, biochemical, human, recombinant enzyme, NADPH absorbance (AID 1159550;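 active = at least 20% inhibition of 6-phosphogluconate dehydrogenase activity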). The conditions noted are these: recombinant 6PGD, NADPH absorbance 341 nm; at 10 µM; stronger effect = higher value.
Sequence of 6-phosphogluconate dehydrogenase, decarboxylating (Homo sapiens) (P52209 whole entry, looked up): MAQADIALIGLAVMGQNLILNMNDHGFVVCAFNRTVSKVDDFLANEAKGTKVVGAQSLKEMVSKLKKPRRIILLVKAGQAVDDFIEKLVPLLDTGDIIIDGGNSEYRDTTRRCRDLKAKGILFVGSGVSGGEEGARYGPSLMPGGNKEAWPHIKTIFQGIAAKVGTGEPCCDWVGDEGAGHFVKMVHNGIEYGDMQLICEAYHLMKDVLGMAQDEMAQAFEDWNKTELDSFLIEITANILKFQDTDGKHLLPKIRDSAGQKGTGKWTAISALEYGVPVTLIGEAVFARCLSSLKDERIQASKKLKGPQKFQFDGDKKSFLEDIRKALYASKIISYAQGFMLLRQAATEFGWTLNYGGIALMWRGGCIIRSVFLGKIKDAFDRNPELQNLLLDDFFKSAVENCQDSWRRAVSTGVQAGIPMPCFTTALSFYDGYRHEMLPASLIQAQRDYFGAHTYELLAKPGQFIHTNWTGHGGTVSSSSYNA

Consider `COc1ccc(CCN2CCC(Nc3nc4ccccc4n3Cc3ccc(F)cc3)CC2)cc1`, for which the nuclear beta-catenin stimulation is -1.3% (inactive) in experiment [1] (at 10 µM) and 3.9% in experiment [1] (stimulation, at 2 µM). Moreover, the insulin secretion stimulation in experiment [2] was 5.85% (inactive). Besides, the viability decrease in experiment [3] is 108% (active). In addition, the tube area decrease in [4] was 98.1% (active). Further, the GLP1 secretion stimulation in experiment [5] is 14% (inactive). Moreover, the inhibition of viability in experiment [6] is 112% (active). Besides, the viability decrease (inhibition) in experiment [7] was 129% (active); in [8], 100% (active). Besides, in experiment [9], the inhibition – broadly, the drop in the measured response relative to a control, in per cent – is 14.2% (inactive).
As for `CC(=O)Oc1c(C)c(C)c2c(c1C)CC[C@@](C)(CCC[C@H](C)CCC[C@H](C)CCCC(C)C)O2`, the nuclear beta-catenin stimulation in experiment [1] (at 10 µM) is 1.7% (inactive); in experiment [1] (stimulation, at 2 µM), 2%. For the same compound, in experiment [2], the insulin secretion stimulation is 0.3% (inactive). Moreover, the viability decrease in experiment [3] is -9.9% (inactive). Moreover, the tube area decrease in experiment [4] was -15.2% (inactive). For the same compound, the GLP1 secretion stimulation in experiment [5] is 1.2% (inactive). The inhibition of viability in [6] was 1.13% (inactive). Also, the viability decrease (inhibition) is -13.6% (inactive) in [7] and -19.7% (inactive) in [8]. The inhibition in experiment [9] was 14% (inactive).
As to `CCO/C([O-])=N/c1c[n+](N2CCOCC2)no1`, the nuclear beta-catenin stimulation was 0.8% (inactive) in experiment [1] (at 10 µM) and 1.2% in [1] (stimulation, at 2 µM). Further, the insulin secretion stimulation in experiment [2] is 0.9% (inactive). For the same compound, the viability decrease in experiment [3] was 22.3% (inactive). Also, the tube area decrease in [4] is 2.4% (inactive). Moreover, the GLP1 secretion stimulation in experiment [5] is -0.5% (inactive). Also, the inhibition of viability in experiment [6] is 8.63% (inactive). In addition, the viability decrease (inhibition) is 43.4% (inactive) in [7] and -1.5% (inactive) in [8]. In addition, the inhibition in experiment [9] was 16.2% (inactive).
Consider `CC1(C)S[C@@H]2[C@H](NC(=O)[C@H](N)c3ccccc3)C(=O)N2[C@H]1C(=O)O`, for which the nuclear beta-catenin stimulation in experiment [1] (at 10 µM) is -0.1% (inactive); in [1] (stimulation, at 2 µM), -0.4%. Further, in experiment [2], the insulin secretion stimulation is -0.2% (inactive). Also, in [3], the viability decrease was -19% (inactive). For the same compound, the tube area decrease in [4] was 16.3% (inactive). The GLP1 secretion stimulation in [5] was 1.2% (inactive). Moreover, the inhibition of viability in experiment [6] is -2.8% (inactive). For the same compound, the viability decrease (inhibition) in experiment [7] was -8.7% (inactive); in experiment [8], -9.6% (inactive). Also, the inhibition in [9] is 9.14% (inactive).
For the compound `CN1CCC[C@@H]1CCO[C@](C)(c1ccccc1)c1ccc(Cl)cc1`, the nuclear beta-catenin stimulation in experiment [1] (at 10 µM) was 7.8% (inactive); in experiment [1] (stimulation, at 2 µM), 2.3%. In addition, the insulin secretion stimulation in experiment [2] is 1.3% (inactive). Moreover, in experiment [3], the viability decrease is 25.3% (inactive). Besides, the tube area decrease in [4] is 55% (active). Besides, in experiment [5], the GLP1 secretion stimulation was 10.3% (inactive). The inhibition of viability in [6] was 78.8% (active). Moreover, the results for the viability decrease (inhibition) in experiment [7] and in [8] were 113% (active) and 86.8% (active), respectively. The inhibition in experiment [9] is 12.4% (inactive).
With `NS(=O)(=O)c1cc2c(cc1Cl)NC(C(Cl)Cl)NS2(=O)=O` (stereo not given), the nuclear beta-catenin stimulation was -0.1% (inactive) in experiment [1] (at 10 µM) and -0.1% in [1] (stimulation, at 2 µM). In addition, the insulin secretion stimulation in experiment [2] is 1.15% (inactive). Moreover, the viability decrease in experiment [3] is 13.9% (inactive). The tube area decrease in experiment [4] is -20.1% (inactive). Further, the GLP1 secretion stimulation in experiment [5] was 0.9% (inactive). In experiment [6], the inhibition of viability was -37.1% (inactive). The viability decrease (inhibition) is -6.6% (inactive) in experiment [7] and 6.3% (inactive) in experiment [8]. Besides, the inhibition in experiment [9] is 17.4% (inactive).
For the compound `C=C[C@@]1(C)CC(=O)[C@]2(O)[C@@]3(C)[C@@H](O)CCC(C)(C)[C@@H]3[C@H](O)[C@H](OC(C)=O)[C@@]2(C)O1`, the nuclear beta-catenin stimulation is 1.1% (inactive) in [1] (at 10 µM) and 0.6% in experiment [1] (stimulation, at 2 µM). Moreover, the insulin secretion stimulation in [2] is 3.6% (inactive). Also, the viability decrease in experiment [3] was -20.2% (inactive). Besides, the tube area decrease in experiment [4] is -41% (inactive). For the same compound, the GLP1 secretion stimulation in [5] was 5% (inactive). Besides, the inhibition of viability in experiment [6] is 17.1% (inactive). The viability decrease (inhibition) in [7] is 56.2% (active); in [8], -16.6% (inactive). Moreover, the inhibition in experiment [9] is 14.7% (inactive).
On to `CCN(CCCc1ccccc1)CCCc1ccccc1`, for which the nuclear beta-catenin stimulation was 1% (inactive) in experiment [1] (at 10 µM) and 4.5% in [1] (stimulation, at 2 µM). Further, the insulin secretion stimulation in experiment [2] is 7.3% (inactive). Also, the viability decrease in experiment [3] is -119% (inactive). The tube area decrease in experiment [4] is 5.4% (inactive). The GLP1 secretion stimulation in [5] is 2.7% (inactive). Besides, in [6], the inhibition of viability is 41.4% (inactive). Also, the viability decrease (inhibition) in experiment [7] was 44% (inactive); in [8], 60.1% (active). The inhibition in experiment [9] is 7.45% (inactive).
As for `c1ccc(CN(CC2=NCCN2)c2ccccc2)cc1`, the nuclear beta-catenin stimulation in experiment [1] (at 10 µM) is 3.4% (inactive); in experiment [1] (stimulation, at 2 µM), 2.4%. The insulin secretion stimulation in [2] was 11.3% (inactive). Further, the viability decrease in experiment [3] was -68.5% (inactive). The tube area decrease in experiment [4] was 23.2% (inactive). In addition, the GLP1 secretion stimulation in experiment [5] was -1.9% (inactive). For the same compound, the inhibition of viability in [6] is 15.7% (inactive). The viability decrease (inhibition) in experiment [7] was 22% (inactive); in experiment [8], 0.7% (inactive). For the same compound, the inhibition in [9] is -4.52% (inactive).
As to `CCN(CC)CCNC(=O)COc1ccc(OC)cc1`, the nuclear beta-catenin stimulation was 0.5% (inactive) in [1] (at 10 µM) and 1.9% in experiment [1] (stimulation, at 2 µM). In experiment [2], the insulin secretion stimulation was 1.8% (inactive). Moreover, in experiment [3], the viability decrease was -5.3% (inactive). Besides, in [4], the tube area decrease was -8.1% (inactive). For the same compound, the GLP1 secretion stimulation in experiment [5] was 2.1% (inactive). In experiment [6], the inhibition of viability is -18.7% (inactive). Moreover, the viability decrease (inhibition) in experiment [7] was 22.1% (inactive); in experiment [8], -6.15% (inactive). Besides, in experiment [9], the inhibition is -14.6% (inactive).
In the case of `O=C1OCCN1/N=C/c1ccc([N+](=O)[O-])o1`, the nuclear beta-catenin stimulation in experiment [1] (at 10 µM) is 1.7% (inactive); in experiment [1] (stimulation, at 2 µM) it was -0.6%. Moreover, in [2], the insulin secretion stimulation was -3% (inactive). In addition, the viability decrease in experiment [3] is 24.6% (inactive). In addition, the tube area decrease in [4] is -8.5% (inactive). For the same compound, the GLP1 secretion stimulation in experiment [5] was 5.7% (inactive). In addition, the inhibition of viability in [6] is 12.3% (inactive). The viability decrease (inhibition) was 74.9% (active) in experiment [7] and 25.6% (inactive) in experiment [8]. Also, the inhibition in experiment [9] was 12.5% (inactive).
With `O=c1[nH]cnc2c1ncn2[C@@H]1O[C@H](CO)[C@@H](O)[C@H]1O`, the nuclear beta-catenin stimulation in experiment [1] (at 10 µM) was -1% (inactive); in experiment [1] (stimulation, at 2 µM), 3.1%. Further, the insulin secretion stimulation in experiment [2] is -0.1% (inactive). The viability decrease in [3] was -12.4% (inactive). The tube area decrease in experiment [4] is 2.1% (inactive). The GLP1 secretion stimulation in experiment [5] is 0.9% (inactive). The inhibition of viability in [6] is -0.1% (inactive). The viability decrease (inhibition) in experiment [7] is -39.7% (inactive); in experiment [8], -12.5% (inactive). Also, the inhibition in [9] was -10.6% (inactive).
As for `C[C@@H]1CC[C@@]2(OC1)O[C@H]1C[C@H]3[C@@H]4CC[C@H]5C[C@@H](O)CC[C@]5(C)[C@H]4CC(=O)[C@]3(C)[C@H]1[C@@H]2C`, the nuclear beta-catenin stimulation in experiment [1] (at 10 µM) is 6.5% (inactive); in experiment [1] (stimulation, at 2 µM), 4.8%. Also, the insulin secretion stimulation in [2] was 3.2% (inactive). The viability decrease in experiment [3] is 13.4% (inactive). Further, the tube area decrease in [4] is -13.1% (inactive). For the same compound, the GLP1 secretion stimulation in experiment [5] is -3.1% (inactive). Further, the inhibition of viability in experiment [6] is 4.27% (inactive). Moreover, the viability decrease (inhibition) was 7.5% (inactive) in experiment [7] and 3.7% (inactive) in experiment [8]. Further, in experiment [9], the inhibition was 14.9% (inactive).
